Assay outcomes (PubChem)
The full list was thinned out, with hits kept by preference.
Cycloheximide cs: counter-screen hit for Shiga toxin inhibitors, cycloheximide; cell reporter, cycloheximide protein synthesis inhibition counterscreen; max response, %; 300,000 tested, 12% active; AID 2314; in the data active = max response mostly above about 13%, no sharp cut-off; inactive = mostly below about 14%; note: read at 38.3 µM for the half of the compounds with a filed dose
TbPYK inhibitor: inhibitors of Trypanosoma brucei pyruvate kinase; Q57TT1; TbPYK enzyme, Kinase-Glo Plus ATP luminescence, 45 min; Potency, µM (series often up to 76.8 µM), usual class: inhibitors; 410,000 tested, 0.12% active; AID 624173; active = well fitted curve in the direction sought with a large enough effect; inconclusive = small, poorly fitted or top-dose-only effect, or another doubt; inactive = no such curve, though single readings can be large; an effect the other way counts as inactive or inconclusive; note: nearly all actives have a fitted effect of over 50% in size
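ADP (130 uM final) triggers the TbPYK reaction after compound addition; incubation is 45 min at room temperature. Kinase-Glo Plus is then added and luminescence imaged. Normalized data are fitted to concentration-effect curves.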
SARS PLpro yeast: inhibitors of SARS-CoV papain-like protease in yeast; S. cerevisiae expressing SARS-CoV PLpro, growth rescue; Potency, µM (doses to about 32.9 µM), usual class: activators; 330,000 tested, 0.19% active; AID 485353; note: nearly all actives have a fitted effect of over 55% in size
Shiga toxin inh: inhibitors of Shiga toxin in Vero cells; 290,000 tested, 9.2% active; inhibition, % at 38.7 µM; Vero cells, Shiga toxin protein synthesis inhibition reporter; in the data active = inhibition mostly above about 28%, no sharp cut-off; inactive = mostly below about 43%
NS1 inh: influenza NS1 inhibition; 270,000 tested, 0.4% active; Potency, µM (highest dose often 46.1 µM); note: actives are rising curves; nearly all actives have a fitted effect of over 50% in size
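Recovery from NS1-induced slow growth read by OD600 in budding yeast switched to galactose assay medium (pH 6.0, -URA) at 1:100 dilution. Compound 23 nl per well; the matching strain lacking NS1 serves as control.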
LmPK inh: blocks Leishmania mexicana pyruvate kinase activity; Q27686; purified LmPK, Kinase-Glo ATP luminescence, 1 h; Potency, µM (highest dose often 57.5 µM), most hits filed as inhibitors; 290,000 tested, 0.37% active; AID 1721; active = well fitted curve in the direction sought with a large enough effect; inconclusive = small, poorly fitted or top-dose-only effect, or another doubt; inactive = no such curve, though single readings can be large; an effect the other way counts as inactive or inconclusive
Target sequence (Q27686 whole entry, looked up): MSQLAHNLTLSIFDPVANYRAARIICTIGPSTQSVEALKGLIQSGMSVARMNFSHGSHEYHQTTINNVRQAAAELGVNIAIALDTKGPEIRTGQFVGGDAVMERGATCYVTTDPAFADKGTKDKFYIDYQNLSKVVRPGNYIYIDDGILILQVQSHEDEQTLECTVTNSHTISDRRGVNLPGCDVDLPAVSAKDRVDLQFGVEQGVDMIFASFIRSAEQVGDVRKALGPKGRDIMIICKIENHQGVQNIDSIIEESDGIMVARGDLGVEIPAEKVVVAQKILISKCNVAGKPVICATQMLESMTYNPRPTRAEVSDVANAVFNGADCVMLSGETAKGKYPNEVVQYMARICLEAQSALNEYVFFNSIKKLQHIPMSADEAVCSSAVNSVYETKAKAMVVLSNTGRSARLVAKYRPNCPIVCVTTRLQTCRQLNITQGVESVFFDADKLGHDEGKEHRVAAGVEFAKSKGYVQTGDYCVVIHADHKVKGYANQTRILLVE
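Purified LmPK (0.1 nM) converted ADP (0.1 mM) to ATP with PEP (0.5 mM) in imidazole buffer pH 7.2 with KCl and MgCl2, 1 h at room temperature. ATP was read by Kinase-Glo luminescence; data normalized to uninhibited and no-enzyme controls.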
Large screens that a line does not name were inactive. Unless noted, calls come from the whole dose curve.

CC(=O)Nc1ccc(CNc2ncnc3ccc(-c4c(C)noc4C)cc23)cc1	none (no result: NS1 inh, LmPK inh)
O=[N+]([O-])c1ccccc1OCCNCc1ccccc1	Cycloheximide cs 16 (no result: Shiga toxin inh)
O=C(Cn1nnc(-c2ccc3c(c2)OCO3)n1)Nc1ccccc1C(=O)O	Cycloheximide cs 31, Shiga toxin inh 41
O=C(CN1CCN(Cc2ccc(F)cc2Cl)C1=O)NCCc1ccccc1	Cycloheximide cs 13.5
Cc1cc(NC(=O)Nc2cccc(C)c2C)no1	none (no result: NS1 inh)
C/C(=N\N1CCN(c2ccccc2)CC1)c1ccco1	Cycloheximide cs 28, Shiga toxin inh active
N/C(=N\OC(=O)C1CCCCC1)c1ccccn1	Cycloheximide cs 31, Shiga toxin inh 86, LmPK inh 14µM
Cc1ccc(C#N)c(SCc2nnc(-c3ccc(Cl)cc3)o2)n1	Cycloheximide cs 78, Shiga toxin inh 128
CC(C)C(=O)NCCc1c[nH]c2ccccc12	none
COc1cccc(C(=O)Nc2ccc(N3CCN(S(C)(=O)=O)CC3)cc2)c1	none
O=c1cc(-c2ccc(O)c(O)c2)oc2cc(O)cc(O)c12	Cycloheximide cs 56, Shiga toxin inh 67
Cc1cc(C)cc(N(CCC#N)C(=O)COC(=O)c2ccc(OCc3c(C)noc3C)cc2)c1	none (no result: Cycloheximide cs, Shiga toxin inh, NS1 inh, LmPK inh)
COC(=O)C1=C(C(=O)OC)[C@@H]2N(C)c3ccccc3[C@@]23C[C@@H](C(=O)OC)N(S(=O)(=O)c2ccc4c(c2)OCCN4C)C3=N1	none (no result: Cycloheximide cs, TbPYK inhibitor, SARS PLpro yeast, Shiga toxin inh, NS1 inh)
COc1ccc(S(=O)(=O)NC(=O)C2(C)CCN2C(=O)CC2CCCC2)cc1 (centres undefined)	none (no result: Cycloheximide cs, SARS PLpro yeast, Shiga toxin inh, NS1 inh, LmPK inh)
CC1CCN(S(=O)(=O)c2ccc(C(=O)OC(C)C(=O)N(C)C3CCCCC3)cc2)CC1 (centres undefined)	none (no result: Cycloheximide cs, Shiga toxin inh, NS1 inh, LmPK inh)
COc1ccc(-c2coc3cc(OC)cc(OC)c3c2=O)cc1	Cycloheximide cs 34, Shiga toxin inh 49
CCC(C)C(=O)Nc1nnc(CCc2ccccc2)s1 (centres undefined)	Cycloheximide cs 19.2
c1ccc(-c2noc(-c3ccno3)n2)nc1	Cycloheximide cs 31, Shiga toxin inh 48
O=C(OCC(=O)N1CCCc2ccccc21)c1ccccc1[N+](=O)[O-]	none (no result: Cycloheximide cs, Shiga toxin inh, NS1 inh, LmPK inh)
CCN(CC)C(=O)COc1ccc(C=O)cc1OC	none
Cc1noc(C)c1S(=O)(=O)Nc1ccc2c(c1)C(=O)N([C@H](C)CO)C[C@@H](C)[C@@H](CN(C)Cc1ccc3c(c1)OCO3)O2	none (no result: Cycloheximide cs, Shiga toxin inh, NS1 inh, LmPK inh)
Cc1cc(Cl)ccc1OCC(=O)OCC(=O)c1c(N)n(C)c(=O)n(C)c1=O	none (no result: Cycloheximide cs, Shiga toxin inh, NS1 inh, LmPK inh)
CC(C(=O)OCC(=O)Nc1cccc(S(=O)(=O)N(C)C)c1)N1C(=O)c2ccccc2C1=O (centres undefined)	none
Cc1c(C(=O)NCCC2=CCCCC2)oc2ccc(S(=O)(=O)N3CCOCC3)cc12	none
O=C(COc1ccccc1F)N1c2ccccc2CCc2ccccc21	none
CC(C)CC(=O)Nc1ncc([N+](=O)[O-])s1	Cycloheximide cs 41, Shiga toxin inh 84
C=CCn1c(C)nc2c(sc3nc4c(cc32)COC(C)(C)C4)c1=O	Cycloheximide cs 43, Shiga toxin inh 50
Nc1nc(CSC(=S)N2CCOCC2)nc(Nc2ccccc2)n1	Cycloheximide cs 54, Shiga toxin inh 94
Nc1ccccc1C(=O)NN=Cc1cccc([N+](=O)[O-])c1	none (no result: Cycloheximide cs, SARS PLpro yeast, Shiga toxin inh, NS1 inh, LmPK inh)
CCOc1ccc(C(=O)/C=C/Nc2ccc(S(=O)(=O)N=C(N)N)cc2)cc1	Cycloheximide cs 22.9, Shiga toxin inh 62.1
Cc1ccc(-c2csc(NC(=O)c3cccc(C)c3)c2C(=O)O)cc1	none (no result: Cycloheximide cs, SARS PLpro yeast, Shiga toxin inh, NS1 inh, LmPK inh)
CCOC(=O)/C(C#N)=C1/C=CN(c2ccc(C)cc2)C=N1	Cycloheximide cs 29.5, Shiga toxin inh 64.1
O=C1CCC(=O)N1c1ccc(-c2nc3ccccc3s2)cc1	Cycloheximide cs 35, Shiga toxin inh 62, LmPK inh inconclusive
O=C1NC(=O)/C(=C\c2ccc(OCc3cccc(C(=O)O)c3)c(Cl)c2)N1	Cycloheximide cs 81, Shiga toxin inh 161 (no result: NS1 inh)
COc1ccc(/C=N\NC(=O)C2=NNC(=O)C2C)cc1 (centres undefined)	Cycloheximide cs 25, Shiga toxin inh 42
CCOc1ccc2nc(NC(=O)CSc3nc(-c4ccccc4)c(C#N)c(=O)[nH]3)sc2c1	Cycloheximide cs 41, Shiga toxin inh 39 (no result: NS1 inh)
COC(=O)C[C@H]1C[C@H]2c3cc(NC(=O)C4CCOCC4)ccc3O[C@H]2[C@H](CO)O1	none (no result: Cycloheximide cs, SARS PLpro yeast, Shiga toxin inh, NS1 inh, LmPK inh)
Cc1ccc(-c2noc(-c3cc(-c4ccc(F)cc4)n[nH]3)n2)cc1	none (no result: Cycloheximide cs, SARS PLpro yeast, Shiga toxin inh, NS1 inh, LmPK inh)
COc1cccc2sc(Nc3nnc(-c4ccc(F)cc4)o3)nc12	Cycloheximide cs 19.4
Cc1ccc(N=CC2=C(O)CC(c3ccco3)CC2=O)cc1 (centres undefined)	Cycloheximide cs 21.1
CCOC(=O)c1c(C)[nH]c(CCC(=O)Nc2ccc(N(CC)CC)cc2C)c1C	none (no result: Cycloheximide cs, SARS PLpro yeast, Shiga toxin inh, NS1 inh, LmPK inh)
O=C(Nc1cccnc1Cl)c1ccc2c(Cl)c3c(nc2c1)CCC3	Cycloheximide cs 23 (no result: NS1 inh)
COc1cccc(CN2C(=NC(=O)C3CCCO3)SC3CS(=O)(=O)CC32)c1 (centres undefined)	none (no result: Cycloheximide cs, SARS PLpro yeast, Shiga toxin inh, NS1 inh, LmPK inh)
Nn1c(SCC(=O)Nc2ccc3c(c2)OCO3)nnc1-c1ccccc1	Cycloheximide cs 22
COc1ccc(N2CSC3=C(C#N)C(c4cccs4)CC(=O)N3C2)cc1 (centres undefined)	Cycloheximide cs 18
CCOCCOC(=O)c1[nH]c2c(c1C)C(=O)CC(c1cccs1)C2 (centres undefined)	none (no result: NS1 inh)
Cc1c(C(=O)OCC(=O)N(C)c2ccccc2)oc2ccccc12	Cycloheximide cs 27.9, Shiga toxin inh 50.2
Cc1nnc(NC(=O)c2ccccc2F)s1	Cycloheximide cs 17.5, Shiga toxin inh 35.8
CN(C(=O)COC(=O)c1ccc(S(=O)(=O)N2CCCCCC2)cc1)c1ccccc1	none (no result: Cycloheximide cs, SARS PLpro yeast, Shiga toxin inh, NS1 inh, LmPK inh)
CCOC(=O)c1c(S(=O)(=O)N2CCCC(C(=O)N3CCN(c4ccc(F)cc4)CC3)C2)c(C)n(C)c1C (centres undefined)	none (no result: Cycloheximide cs, SARS PLpro yeast, Shiga toxin inh, NS1 inh, LmPK inh)
CC(=O)Nc1cccc(C(=O)/C=C/c2cccs2)c1	Cycloheximide cs 54, Shiga toxin inh 82
COc1ccc(CCn2c(-c3ccco3)nc3nc4ccccc4nc32)cc1	Shiga toxin inh 43, NS1 inh inconclusive
Cc1ocnc1C(=O)Nc1ccc(Cl)cc1	Cycloheximide cs 43.5, Shiga toxin inh 122.1
O=C(c1ccc(Oc2ccccc2)cc1)c1nc2c(n1O)CCCC2	Cycloheximide cs 21
CC1(C(=O)NS(=O)(=O)C2CC2)CCN(C(=O)COc2ccc(Cl)cc2Cl)C1 (centres undefined)	none (no result: Cycloheximide cs, SARS PLpro yeast, Shiga toxin inh, NS1 inh, LmPK inh)
COc1ccc(CNC(=O)C2CSCCS2)cc1 (centres undefined)	Cycloheximide cs 24
CN(CC(=O)Nc1ccccc1Br)C(=O)c1n[nH]c2ccccc12	none (no result: Cycloheximide cs, Shiga toxin inh, NS1 inh, LmPK inh)
Cc1ccc2scc(N3CCN(C)CC3)c(=O)c2c1	Cycloheximide cs 48, Shiga toxin inh 83 (no result: SARS PLpro yeast, NS1 inh, LmPK inh)
CCn1c2ccccc2c2cc(/C(C)=N/O)ccc21	none
O=C(NCCC1=CCCCC1)c1cc2c(s1)CS(=O)(=O)C2	Cycloheximide cs 17, Shiga toxin inh 25
Cc1cc(Cl)ccc1Nc1ncccc1C(N)=O	Cycloheximide cs 69, Shiga toxin inh 69
Fc1cccc(/C=N/Nc2ccccn2)c1	Cycloheximide cs 56, Shiga toxin inh 81 (no result: NS1 inh)
